Measured values reported in PubChem BioAssay AID2566 (National Center for Advancing Translational Sciences (NCATS), 2010).
Results filed as inconclusive are left out. Activity calls are given as the source filed them.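 The calls were made as follows: active = compound that pushes labeled neuropeptide S off its receptor in a binding test; inconclusive = all other tested compounds; inactive = none, nothing was called inactive.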

Molecular target: Neuropeptide S receptor (Homo sapiens) (UniProt Q6W5P4)
Assay: Confirmation Concentration-Response Assay for Antagonists of the Neuropeptide S Receptor: Radioligand Displacement, SAR for Probe
Details: CHO-hNPSR, [125I]Y10-NPS displacement, 1.5 h
Description: NIH Chemical Genomics Center [NCGC] NIH Molecular Libraries Probe Production centers Network [MLPCN] MLPCN Grant: X01-DA026210-01 Assay Submitter (PI): Heilig, Markus Alexander NCGC Assay Overview: Neuropeptide S receptor (NPSR), previously known as GPR154, is a recently de-orphanized G protein coupled receptor. Its endogenous ligand is the 20 amino acids peptide Neuropeptide S (NPS). […] NPS and its receptor are found in various tissues. Specifically they are highly expressed in brain areas that have been implicated in modulation of arousal, stress and anxiety. Central administration of NPS in mice produces an unusual profile of activity by inducing wakefulness and arousal, while at the same time suppressing anxiety. Therefore, NPSR may represent a novel drug target for the treatment of sleep and anxiety disorders. As one method of confirming the specific activity of compounds active in the primary screen (AID 1461), we developed an assay to measure the displacement of radio-labeled native ligand, NPS, from its receptor in vitro.
The assay was carried out as described (Xu et al. (2004) Neuron, 43: 487-497) with minor modification. Y10-NPS labeled with 125I was bought from NEN Perkin Elmer (Boston, MA). […] Nonspecific binding was determined in the presence of 1 uM unlabeled human NPS. […] Bound radioactivity was counted in a liquid scintillation counter.

Sequence of Neuropeptide S receptor (Homo sapiens) (Q6W5P4 whole entry, looked up): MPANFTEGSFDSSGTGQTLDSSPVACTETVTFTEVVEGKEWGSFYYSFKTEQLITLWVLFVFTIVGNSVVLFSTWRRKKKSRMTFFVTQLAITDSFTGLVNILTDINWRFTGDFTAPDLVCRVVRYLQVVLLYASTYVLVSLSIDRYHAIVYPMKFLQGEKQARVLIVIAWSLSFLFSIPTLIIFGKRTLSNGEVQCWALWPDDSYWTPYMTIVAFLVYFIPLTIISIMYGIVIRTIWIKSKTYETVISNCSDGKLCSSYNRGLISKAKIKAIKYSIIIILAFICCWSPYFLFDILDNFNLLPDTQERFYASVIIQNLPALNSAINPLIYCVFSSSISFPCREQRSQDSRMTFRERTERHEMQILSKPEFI

SMILES	Potency
Cc1c(P(=S)(c2ccccc2)c2ccccc2)[n+]2ccccc2n1C/C=C/c1ccccc1	1 nM (active)
Cc1c(P(=S)(c2ccccc2)c2ccccc2)[n+]2ccccc2n1C	84.3 nM (active)
